A selection: hits, their analogues and other compounds. The true share with any hit is near 3.5%.
Mtb hypoxia inh – PubChem AID 1159583. M. tuberculosis hypoxia-regulated fluorescent reporter, fluorescence. fluorescence inhibition, % (concentration not given with the values). 300,000 compounds, 0.1% hits; in the data active = fluorescence inhibition mostly above about 23%, no sharp cut-off; inactive = mostly below about 17%
FadD28 binding – inhibitors of FadD28 bisubstrate probe binding, primary screen, biochemical, fluorescence polarization, single point | 360,000 compounds, 0.22% hits | inhibition, % at 12.5 µM | Mycobacterium tuberculosis FadD28 fatty-acid-AMP ligase; in the data active = inhibition above about 8.5%, passing the limit was not always enough
GDH-TPI counter – GDH-TPI coupling enzyme inhibitors, primary screen, artefact control for M. tuberculosis FBA inhibitor project, biochemical, absorbance, full deck; GDH-TPI coupled enzyme counterscreen, NADH absorbance; inhibition, % at 4.8 µM; 360,000 compounds, 1.2% hits; AID 588335, 2011; in the data active = inhibition above about 30%;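 also: 0% = DMSO wells and 100% = wells lacking the enzyme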
Mtb UGM inh – M. tuberculosis UGM enzyme inhibitors, primary screen, biochemical, fluorescence polarization, single point. inhibition, % at 10 µM. purified UGM, fluorescence polarization probe displacement. 320,000 compounds, 0.06% hits. UDP-galactopyranose mutase (Mycobacterium tuberculosis (strain ATCC 25618 / H37Rv)), …. AID 504406, 2011; in the data active = inhibition above about 10%, passing the limit was not always enough
Rv3671c protease – Rv3671c serine protease inhibitors, primary screen, biochemical, fluorescence polarization, M. tuberculosis H37Rv. P9WHR9. inhibition, % at 5.96 µM. AID 2606, 2010. 320,000 compounds, 0.048% hits; in the data active = inhibition above about 38%;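 also: extracellular domain of Rv3671c used as enzyme; 0% = enzyme with DMSO and 100% = no enzyme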
Target sequence (P9WHR9 whole entry, looked up, the tested form may be a part): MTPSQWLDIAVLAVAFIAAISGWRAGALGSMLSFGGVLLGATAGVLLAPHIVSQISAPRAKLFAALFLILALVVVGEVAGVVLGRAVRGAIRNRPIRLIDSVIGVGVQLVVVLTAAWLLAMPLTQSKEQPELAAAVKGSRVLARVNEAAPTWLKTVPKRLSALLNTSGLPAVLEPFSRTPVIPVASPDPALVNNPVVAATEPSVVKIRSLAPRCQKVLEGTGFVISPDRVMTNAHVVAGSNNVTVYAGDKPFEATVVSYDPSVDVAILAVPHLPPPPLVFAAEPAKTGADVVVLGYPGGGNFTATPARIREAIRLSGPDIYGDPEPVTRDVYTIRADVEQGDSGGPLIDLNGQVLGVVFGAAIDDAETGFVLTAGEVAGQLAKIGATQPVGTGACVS
FBA Mtb inh – Mtb FBA enzyme inhibitors, primary screen, biochemical, fluorescence, strain H37Rv. Fructose-bisphosphate aldolase (Mycobacterium tuberculosis (strain ATCC 25618 / H37Rv)), …. purified M. tuberculosis FBA, fluorescence read-out. inhibition, % at 1 µM. 360,000 compounds, 2.3% hits. AID 588726, 2011; in the data active = inhibition above about 27%;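 also: 0% = vehicle and 100% = reference inhibitor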
Starred values were filed as active, the others as inactive; . = no result shown; + = active, no number.

SMILES | Mtb hypoxia inh | FadD28 binding | GDH-TPI counter | Mtb UGM inh | Rv3671c protease | FBA Mtb inh
Cc1cc(C)cc(C(=O)C=C2NC(=O)CS2)c1 | 2 | . | . | . | . | .
C=CCNc1oc(-c2ccc(OCC)cc2)nc1C#N | 2 | -1 | 18 | -2 | 2 | 129*
CCCc1cc(=O)oc2c3c(cc(OCC(=O)N[C@@H](C)C(=O)O)c12)OC(C)(C)CC3 | 17 | -2 | 14 | -1 | -2 | +
C=C(C)Cn1c(SCC(=O)NN=Cc2c(O)ccc3ccccc23)nc2ccccc2c1=O | 9 | . | . | . | . | .
Cc1nn(-c2ccccc2)c(C)c1/C=N/NC(=O)c1cc(O)cc(O)c1 | . | 0 | 7 | 3 | -7 | 2
CN(N=Cc1ccc2c(c1)OCO2)c1nc(N2CCOCC2)nc(N2CCOCC2)n1 | -13 | . | . | . | . | .
Cc1ccc(-c2c(C#N)c(N)n3c(nc4ccccc43)c2C#N)cc1 | . | -1 | 12 | 0 | -6 | 119*
CCC(CC)c1nn2c(N)c(/C=C3\C=Nc4ccccc43)c(=O)nc2s1 | 3 | -2 | 19 | 4 | -8 | +
O=C(N/N=C/c1ccc(-c2ccc(Br)cc2)o1)c1ccc2c(c1)OCO2 | . | 0 | 18 | -1 | -14 | 6
COc1ccccc1NCC(=O)NN=C(C)c1ccc(Br)s1 | 1 | . | . | . | . | .
COc1ccc(Oc2c(C)oc3c(CN4CCOCC4)c(O)ccc3c2=O)cc1 | 6 | -1 | 24 | 0 | -6 | 20
O=C(NN=Cc1ccc(Cl)cc1Cl)c1ccc2nc[nH]c2c1 | -11 | . | . | . | . | .
O=C(CON=Cc1cccc([N+](=O)[O-])c1)NC1CCCCC1 | 4 | . | . | . | . | .
CCCc1cc(=O)oc2c3c(cc(OCC(=O)NCc4ccccn4)c12)OC(C)(C)CC3 | . | -3 | 18 | -2 | 3 | 192*
COc1ccc(C2CC=C(C(=O)O)C(c3ccc(F)cc3)N2S(=O)(=O)c2ccc(Cl)cc2)cc1 (stereo not given) | 20 | . | . | . | . | .
Cc1cc(NCc2ccccn2)n2c(nc3ccccc32)c1C#N | 3 | -4 | 0 | . | . | 21
Cc1nc(Cl)cc(N/N=C/c2ccc(O)cc2O)n1 | . | 0 | 59* | -1 | 3 | 1
CCN1CCN(c2nc3ccccc3n3cnnc23)CC1 | 11 | 0 | 32* | 1 | -13 | -2
O=C(CSc1nc2nc(-c3cccs3)cc(C(F)(F)F)c2c(=O)[nH]1)Nc1ccc(F)c(F)c1 | -14 | -2 | 11 | -1 | -99 | 20
Cc1[nH]n(-c2ccccc2)c(=O)c1C=Nc1cccc(F)c1 | 14 | -1 | 32* | 4 | -15 | -1
Cc1noc(C)c1S(=O)(=O)N1CCCC(C(=O)NC2CCCCC2)C1 (stereo not given) | -3 | -1 | 1 | 5 | -3 | 1
CCCN(CC(=O)Nc1ccccc1C)C(=O)/C=C/c1ccc(OCC)c(OC)c1 | 6 | -2 | 34* | -1 | -1 | 13
CNc1cc(-c2cnn(CC(C)C)c2)ncn1 | . | 1 | 3 | . | . | 8
CCOC1OC(C(=O)Nc2ccccc2)=CC(c2ccc(C(F)(F)F)cc2)C1CCCO (stereo not given) | -2 | . | . | . | . | .
O=C(Nc1nncs1)Oc1ccccc1 | 3 | 0 | 7 | 2 | -3 | 0
SMILES | Mtb hypoxia inh | FadD28 binding | GDH-TPI counter | Mtb UGM inh | Rv3671c protease | FBA Mtb inh
Cc1sc2ncnc(N/N=C/c3ccccc3O)c2c1C | . | 0 | 35* | 0 | 25 | 0
COc1ccc(NC(=O)c2nc[nH]c2C(=O)NC(C)c2ccccc2)cc1 (stereo not given) | 13 | . | . | . | . | .
CC1CCN(C(=O)C2CCN(c3ncnc4c3nc3n4CCCCC3)CC2)CC1 | 28* | 1 | 3 | 3 | -4 | -1
O=C(COc1cc2oc(=O)c3c(c2cc1Cl)CCCC3)NCc1cccnc1 | -14 | -2 | 0 | 3 | -7 | 2
CC(C)C(OC(=O)/C=C/c1ccc2c(c1)OCO2)C(=O)NC(N)=O (stereo not given) | 7 | 1 | 41* | 0 | 1 | 14
CC1(C)Cc2c(sc(NC(=O)c3ccco3)c2C#N)CO1 | 12 | 0 | 31* | -2 | 0 | -1
Cc1cc(C=NNC(=O)CC(=O)NC2CCCCC2)c(C)n1-c1ccc(Cl)cc1 | 8 | . | . | . | . | .
COC(=O)[C@@]1(Cc2ccc(OC)cc2)C2c3cc(C(=O)N(C)C)n(CCSCCO)c3CC2CN1C(=O)c1ccccc1 (stereo not given in full) | 19 | . | . | . | . | .
Cc1cccn2c(=O)c3cc(C(=O)NC4CCCC4)n(C)c3nc12 | 0 | 0 | 5 | 2 | -13 | 21
Cc1nn(-c2ccccn2)c2c1-c1nc(N3CCOCC3)ncc1CC2 | 11 | -3 | 17 | 0 | -7 | 114*
CCN(CC)c1ccc(/C=N/NC(=O)c2cccc(S(=O)(=O)N3CCOCC3)c2)cc1 | . | 0 | 32* | 1 | -4 | 0
CCOC(=O)Cc1csc(NC(=O)/C=C/c2ccc(Br)o2)n1 | 3 | 2 | 75* | -2 | -17 | -3

Assay outcomes deposited in PubChem BioAssay by several laboratories.
